Reference: PubChem BioAssay (Tox21)
“And” between values parts separate entries of the source, which are not always exact repeats. Equal values may be shown once. Results filed as inconclusive are left out. A call without a number means that no potency is given here. Where a structure was tested more than once in an assay, its records may differ in their call. The source made the active and inactive calls. Calls follow the shape of the dose curve; as a rule, active = well fitted curve in the direction sought with a large enough effect in the repeat runs; inconclusive = weak or mixed curves; inactive = no such curve, though single readings can be large; an effect the other way counts as inactive or inconclusive.

Columns and labels:
[1] = Caspase-3/7 induction in HepG2 cells by small molecules, qHTS assay (AID 1346978); also: nearly all actives have a fitted effect of over 15% in size; also: potency is read from the fitted curve at half-maximal effect
In short: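 Wild-type HepG2 cells, 2,000/well, settled 5 hr at 37 C and 5% CO2, then compound-treated for 17 hr; caspase-3/7 activity read by luminescent Caspase-Glo 3/7 after 30 min at room temperature.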

[2] = Caspase-3/7 induction in CHO-K1 cells by small molecules, qHTS cell viability counter screen (AID 1346979); also: nearly all actives have a fitted effect of over 35% in size; also: potency is read from the fitted curve at half-maximal effect
In short: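 Cytotoxicity counter screen run in parallel with the caspase-3/7 assay: CHO-K1 cells, 16hr compound treatment at 37C, then CellTiter-Fluor for 1hr before fluorescence reading.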

[3] = Caspase-3/7 induction in CHO-K1 cells by small molecules, qHTS assay (AID 1346980); also: nearly all actives have a fitted effect of over 15% in size
In short: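 Wild-type CHO-K1 cells exposed to compounds for 17hr at 37 C, 5% CO2. Caspase-3/7 activity then measured by Caspase-Glo 3/7 luminescence after 30min at room temperature.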

[4] = Caspase-3/7 induction in HepG2 cells by small molecules, qHTS cell viability counter screen (AID 1346981); also: nearly all actives have a fitted effect of over 30% in size; also: potency is read from the fitted curve at half-maximal effect
In short: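 Wild-type HepG2 cells, 2,000/well, settled 5 hr at 37 C, 5% CO2 before compound addition. Viability read by CellTiter-Fluor fluorescence, reagent added after 16 hr compound exposure, then 1 hr at 37C, in the same wells as the caspase read.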

[5] = molecular target: Nuclear receptor subfamily 1 group I member 2 (Homo sapiens) (UniProt O75469); experiment: Human pregnane X receptor (PXR) small molecule agonists, qHTS assay (AID 1346982); also: nearly all actives have a fitted effect of over 35% in size; also: potency is read from the fitted curve at half-maximal effect
In short: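 PXR-Luc HepG2 reporter cells (CYP3A4-driven luciferase) in 5% charcoal-stripped FBS medium, plated 5 h before compound addition, then treated 24 h at 37C. Luciferase read by ONE-Glo luminescence after 30 min at room temperature.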

[6] = molecular target: Nuclear receptor subfamily 1 group I member 2 (Rattus norvegicus) (UniProt Q9R1A7); experiment: Rat pregnane X receptor (rPXR) activation by small molecules, qHTS assay (AID 1346983); settings: rPXR luciferase reporter cells, One-Glo luminescence, 24 h; max activation: stronger effect = higher value; also: nearly all actives have a fitted effect of over 20% in size
In short: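 Cell-based rPXR activation assay: rPXR cells, 2,000 per well, rested 5hr at 37 C, then exposed to compounds in DMSO for 24 hr at 37 C. Luciferase activity read by One-Glo luminescence after 30 min at room temperature.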

[7] = molecular target: Nuclear receptor subfamily 1 group I member 2 (Homo sapiens) (UniProt O75469); experiment: CYP3A4 induction through human pregnane X receptor (PXR) by small molecules, qHTS assay (AID 1346984); also: nearly all actives have a fitted effect of over 40% in size
In short: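 DPX-2 HepG2 cells carrying a PXR response element and CYP3A4-promoter luciferase construct, treated with compounds 24 hr at 37C. Then P450-Glo CYP3A4 Luciferin-IPA substrate (3uM final) for 3 hr at 37C, One-Glo added, luminescence read.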

[8] = molecular target: Nuclear receptor subfamily 1 group I member 2 (Homo sapiens) (UniProt O75469); experiment: Human pregnane X receptor (PXR) activation by small molecules, qHTS assay (AID 1346985); also: nearly all actives have a fitted effect of over 40% in size
In short: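 DPX-2 cells (HepG2 co-transfected with a PXR response element and a CYP3A4-promoter luciferase construct) were seeded at 2,000 per well, rested 5 hr at 37C, then exposed to DMSO-dissolved compounds for 24 hr. Activation was read as luciferase luminescence.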

[9] = molecular target: Cytochrome P450 2C19 (Homo sapiens) (UniProt P33261); experiment: Cytochrome P450 Family 2 Subfamily C Member 19 (CYP2C19) small molecule antagonists: luciferase reporter qHTS assay (AID 1671197); also: nearly all actives have a fitted effect of over 65% in size; also: potency is read from the fitted curve at half-maximal effect
In short: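 Light output is proportional to CYP2C19 activity: proluciferin substrate is converted to luciferin, then detected by a luciferin detection reagent that also stops the 1 h, 37C NADPH-driven reaction. Ketoconazole serves as positive control.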

[10] = molecular target: Cytochrome P450 2D6 (Homo sapiens) (UniProt P10635); experiment: Cytochrome P450 Family 2 Subfamily D Member 6 (CYP2D6) small molecule antagonists: luciferase reporter qHTS assay (AID 1671196); also: nearly all actives have a fitted effect of over 50% in size; also: potency is read from the fitted curve at half-maximal effect
In short: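 Cell-free P450-Glo system: CYP2D6 with proluciferin substrate was pre-incubated with compound for 10 min, then reacted with NADPH regeneration for 1 h at room temperature. Luciferin product was detected after 20 min, and data were reported as relative luminescence units.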

Nuclear receptor subfamily 1 group I member 2 (Homo sapiens), sequence (O75469 whole entry, looked up): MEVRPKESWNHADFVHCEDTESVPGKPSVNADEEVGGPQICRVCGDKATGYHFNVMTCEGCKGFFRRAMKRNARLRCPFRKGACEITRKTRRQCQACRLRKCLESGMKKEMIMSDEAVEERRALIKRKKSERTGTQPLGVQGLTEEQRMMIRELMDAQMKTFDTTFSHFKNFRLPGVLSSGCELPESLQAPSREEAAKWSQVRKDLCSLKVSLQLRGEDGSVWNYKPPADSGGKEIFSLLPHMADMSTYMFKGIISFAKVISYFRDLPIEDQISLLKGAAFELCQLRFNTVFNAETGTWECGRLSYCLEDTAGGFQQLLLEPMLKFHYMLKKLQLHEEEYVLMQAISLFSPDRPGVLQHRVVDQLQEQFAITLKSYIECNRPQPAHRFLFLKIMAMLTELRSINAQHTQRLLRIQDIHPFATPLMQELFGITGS
Cytochrome P450 2D6 (Homo sapiens), sequence (P10635 whole entry, looked up): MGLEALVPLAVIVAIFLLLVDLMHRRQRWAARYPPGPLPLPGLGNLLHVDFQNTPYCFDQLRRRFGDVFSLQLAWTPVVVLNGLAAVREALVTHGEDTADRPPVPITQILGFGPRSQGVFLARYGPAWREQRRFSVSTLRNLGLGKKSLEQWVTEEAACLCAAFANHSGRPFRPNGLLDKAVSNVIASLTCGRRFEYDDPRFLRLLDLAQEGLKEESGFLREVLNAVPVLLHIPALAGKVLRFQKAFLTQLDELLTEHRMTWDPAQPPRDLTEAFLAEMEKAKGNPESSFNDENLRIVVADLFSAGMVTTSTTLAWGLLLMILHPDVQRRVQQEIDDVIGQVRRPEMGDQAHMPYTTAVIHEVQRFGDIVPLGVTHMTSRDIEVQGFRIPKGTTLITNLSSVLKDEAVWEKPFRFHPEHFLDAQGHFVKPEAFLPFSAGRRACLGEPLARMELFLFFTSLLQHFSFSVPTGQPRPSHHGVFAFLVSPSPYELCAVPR
Nuclear receptor subfamily 1 group I member 2 (Rattus norvegicus), sequence (Q9R1A7 whole entry, looked up): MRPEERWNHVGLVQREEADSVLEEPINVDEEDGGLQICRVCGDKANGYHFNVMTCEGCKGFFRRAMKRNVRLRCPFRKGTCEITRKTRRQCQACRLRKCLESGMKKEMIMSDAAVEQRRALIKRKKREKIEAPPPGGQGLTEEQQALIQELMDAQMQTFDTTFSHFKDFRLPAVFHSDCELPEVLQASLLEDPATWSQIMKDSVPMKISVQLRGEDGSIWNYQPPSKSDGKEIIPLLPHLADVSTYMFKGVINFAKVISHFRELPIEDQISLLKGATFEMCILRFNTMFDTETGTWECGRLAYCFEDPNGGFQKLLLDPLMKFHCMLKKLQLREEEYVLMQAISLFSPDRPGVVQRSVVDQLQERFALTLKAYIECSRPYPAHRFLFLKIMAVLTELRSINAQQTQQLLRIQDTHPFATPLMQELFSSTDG
Cytochrome P450 2C19 (Homo sapiens), sequence (P33261 whole entry, looked up): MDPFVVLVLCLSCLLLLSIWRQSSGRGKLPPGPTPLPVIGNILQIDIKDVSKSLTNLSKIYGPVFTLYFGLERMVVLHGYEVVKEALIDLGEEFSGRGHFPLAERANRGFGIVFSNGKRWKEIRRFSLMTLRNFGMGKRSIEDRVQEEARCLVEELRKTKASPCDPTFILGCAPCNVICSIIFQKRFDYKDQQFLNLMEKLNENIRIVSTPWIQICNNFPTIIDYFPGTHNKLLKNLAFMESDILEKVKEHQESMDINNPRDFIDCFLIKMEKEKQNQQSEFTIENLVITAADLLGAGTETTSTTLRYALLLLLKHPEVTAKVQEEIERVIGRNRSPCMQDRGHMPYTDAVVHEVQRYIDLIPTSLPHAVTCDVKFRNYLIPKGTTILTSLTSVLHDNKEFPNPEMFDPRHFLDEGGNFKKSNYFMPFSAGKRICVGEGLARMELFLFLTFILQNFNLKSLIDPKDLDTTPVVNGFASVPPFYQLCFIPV

CN(C)C(=S)SC(=S)N(C)C
Potency [1]: 4.98 µM (active) and 770 nM (active) and 3.76 µM (active) | Potency [2]: 1.4 µM (active) and 433 nM (active) and 2.11 µM (active) | Potency [3]: inactive | Potency [4]: 30.6 µM (active) | Potency [5]: 1.98 µM (active) and inactive | max activation [6]: -4.94% (inactive) | Potency [7]: inactive | outcome [8]: inactive | Potency [9]: 16.3 µM (active) and 20 µM (active) and 7.76 µM (active)

Cc1cccc(C)c1
Potency [1]: inactive | Potency [2]: inactive | Potency [3]: inactive | Potency [4]: inactive | Potency [5]: inactive | Potency [10]: inactive and 21.8 µM (active) | Potency [9]: 68.6 µM (active) and inactive

CCc1nc(N)nc(N)c1-c1ccc(Cl)cc1
Potency [1]: inactive | Potency [2]: inactive | Potency [3]: inactive | Potency [4]: inactive | Potency [5]: 62.1 µM (active) | Potency [10]: 9.07 µM (active) and 15.9 µM (active) and 13.8 µM (active) | Potency [9]: inactive

CCN(Cc1c(F)cccc1Cl)c1c([N+](=O)[O-])cc(C(F)(F)F)cc1[N+](=O)[O-]
Potency [1]: inactive | Potency [2]: 54.5 µM (active) | Potency [3]: inactive | Potency [4]: inactive | Potency [5]: 8.63 µM (active) | Potency [10]: inactive | Potency [9]: 2.24 µM (active)

Cc1ncc([N+](=O)[O-])n1CCO
Potency [1]: inactive | Potency [2]: inactive | Potency [3]: inactive | Potency [4]: inactive | Potency [5]: inactive | Potency [10]: inactive | Potency [9]: inactive

C=C(C)C(=O)OCC(C)O (stereo unspecified)
Potency [1]: inactive | Potency [2]: inactive | Potency [3]: inactive | Potency [4]: inactive | Potency [5]: inactive | Potency [10]: inactive | Potency [9]: inactive

CCCc1cc(=O)[nH]c(=S)[nH]1
Potency [1]: inactive | Potency [2]: inactive | Potency [3]: inactive | Potency [4]: inactive | Potency [5]: inactive | max activation [6]: -3.01% (inactive) | Potency [7]: inactive | outcome [8]: inactive | Potency [10]: inactive | Potency [9]: inactive

Cc1ncc([N+](=O)[O-])n1C
Potency [1]: inactive | Potency [2]: inactive | Potency [3]: inactive | Potency [4]: inactive | Potency [5]: inactive | Potency [10]: inactive | Potency [9]: inactive

CC(C)C(=O)Nc1ccc([N+](=O)[O-])c(C(F)(F)F)c1
Potency [1]: inactive | Potency [2]: 44.5 µM (active) and 54.5 µM (active) and 26.6 µM (active) | Potency [3]: inactive | Potency [4]: inactive | Potency [5]: 35.4 µM (active) and 34.4 µM (active) and 29.8 µM (active) | Potency [10]: 36.6 µM (active) and 63.3 µM (active) | Potency [9]: 18.3 µM (active) and 22.4 µM (active) and 7.76 µM (active)

NC1CCCCC1
Potency [1]: inactive | Potency [2]: inactive | Potency [3]: inactive | Potency [4]: inactive | Potency [5]: inactive | Potency [10]: inactive | Potency [9]: 35.8 µM (active) and inactive

CN(C)CCOC(C)(c1ccccc1)c1ccccn1 (stereo unspecified)
Potency [1]: inactive | Potency [2]: inactive | Potency [3]: inactive | Potency [4]: inactive | Potency [5]: inactive | Potency [10]: 17.9 µM (active) and 20 µM (active) and 13.8 µM (active) | Potency [9]: 40 µM (active) and inactive

OC[C@H]1O[C@H](O[C@]2(CCl)O[C@H](CCl)[C@@H](O)[C@@H]2O)[C@H](O)[C@@H](O)[C@H]1Cl
Potency [1]: inactive | Potency [2]: inactive | Potency [3]: inactive | Potency [4]: inactive | Potency [5]: inactive | Potency [10]: inactive | Potency [9]: inactive

COc1ccc2cc(S(=O)(=O)N[C@H](CC(=O)N[C@H](Cc3ccc(CN4[C@H](C)CCC[C@@H]4C)cc3)C(=O)N(C)C(C)C)c3ccc4c(c3)OCO4)ccc2c1
Potency [1]: 57.9 µM (active) | Potency [2]: 51.6 µM (active) | Potency [3]: inactive | Potency [4]: 29 µM (active) | Potency [5]: inactive | Potency [10]: 169 nM (active)

Cc1cc(C)nc(NS(=O)(=O)c2ccc(N)cc2)n1
Potency [1]: inactive | Potency [2]: inactive | Potency [3]: inactive | Potency [4]: inactive | Potency [5]: inactive | Potency [10]: inactive | Potency [9]: 80.6 µM (active) and inactive

O=C1c2c(O)cccc2Cc2cccc(O)c21
Potency [1]: inactive | Potency [2]: inactive | Potency [3]: inactive | Potency [4]: inactive | Potency [5]: inactive | max activation [6]: -3.04% (inactive) | Potency [7]: inactive | outcome [8]: inactive | Potency [10]: inactive | Potency [9]: inactive

CS(=O)(=O)OCCCCOS(C)(=O)=O
Potency [1]: inactive | Potency [2]: inactive | Potency [3]: inactive | Potency [4]: inactive | Potency [5]: inactive | max activation [6]: -4.1% (inactive) | Potency [7]: inactive | outcome [8]: inactive | Potency [10]: 35700 nM (active) | Potency [9]: 56.6 µM (active) and inactive

O=C(O)CC(O)C(=O)O (stereo unspecified)
Potency [1]: inactive | Potency [2]: inactive | Potency [3]: inactive | Potency [4]: inactive | Potency [5]: inactive | max activation [6]: -2.6% (inactive) | outcome [8]: inactive | Potency [10]: inactive

F[B-](F)(F)F
Potency [1]: inactive | Potency [2]: inactive | Potency [3]: inactive | Potency [4]: inactive | Potency [5]: inactive | Potency [10]: inactive | Potency [9]: 73.9 µM (active) and inactive and 79.6 µM (active)

NS(=O)(=O)O
Potency [1]: inactive | Potency [2]: inactive | Potency [3]: inactive | Potency [4]: inactive | Potency [5]: inactive | Potency [10]: inactive | Potency [9]: 73.7 µM (active) and inactive

CCCCOC(=O)c1ccc(O)cc1
Potency [1]: inactive | Potency [2]: 31 µM (active) and inactive | Potency [3]: inactive | Potency [4]: inactive | Potency [5]: 69.4 µM (active) and inactive | Potency [10]: inactive | Potency [9]: 28.6 µM (active) and 35.6 µM (active) and 15.5 µM (active)
